Compounds with a hit are over-represented: about 12% of the library has one in this group of screens.
BAZ2B block = blocks human BAZ2B; Q9UIF8; AlphaScreen BAZ2B-H3K14Ac peptide displacement; Potency, µM (highest dose often 114 µM), inactives show at the top dose activity change, negative = inhibition, actives largely listed as inhibitors; actives 4.4% (n = 360,000); further: potency means the concentration at half of the fitted maximal effect; on the % scale 0 is the no-effect control and ±100 the full control effect; nearly all actives have a fitted effect of over 60% in size
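AlphaScreen luminescence quantifies BAZ2B engagement of H3K14Ac peptide; the protein and biotinylated peptide are both at 50 nM final, buffer PBS pH 7.4 with 0.01% Tween-20, all steps at room temperature.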
PLK1 PBD block = PLK1 (human) polo-box domain binding inhibition. Plk1 PBD binding of FITC phosphopeptide, fluorescence polarization. Potency, µM, for inactives: max response, negative = inhibition, usual class: inhibitors. actives 2.8% (n = 360,000). AID 720504; further: potency means the concentration at half of the fitted maximal effect; series mostly up to about 57 µM; on the % scale 0 is the no-effect control and ±100 the full control effect; nearly all actives have a fitted effect of over 65% in size
G9a block = inhibitors of human histone lysine methyltransferase G9a; G9a H3K9 monomethylation, AlphaScreen, 2 h; Potency, µM (series often up to 102 µM), inactives show at the highest dose activity, negative = inhibition, hits mostly inhibitors; AID 504332; actives 8.8% (n = 350,000); Q96KQ7; further: potency means the concentration at half of the fitted maximal effect; on the % scale 0 is the no-effect control and ±100 the full control effect; nearly all actives have a fitted effect of over 75% in size
Target sequence (Q96KQ7 913-1193 limits assumed): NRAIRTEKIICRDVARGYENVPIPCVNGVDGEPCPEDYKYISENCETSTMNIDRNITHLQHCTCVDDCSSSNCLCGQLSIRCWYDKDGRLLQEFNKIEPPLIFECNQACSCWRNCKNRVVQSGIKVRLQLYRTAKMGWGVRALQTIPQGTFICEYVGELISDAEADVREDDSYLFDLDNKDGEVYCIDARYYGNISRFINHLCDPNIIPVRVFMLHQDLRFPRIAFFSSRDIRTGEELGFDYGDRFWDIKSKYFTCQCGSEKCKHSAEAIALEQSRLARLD
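G9a (20 nM) was preincubated 15 min with compound, then reacted 2 h at room temperature with 500 nM biotin-H3K9 peptide and 20 µM SAM. Monomethyl-H3K9 detected by AlphaScreen using anti-H3K9me1 antibody.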
HP1b binding inh = blocks HP1-beta chromodomain binding to methylated histone tails. Potency, µM (top dose mostly 114 µM), for inactives: top-dose activity change, negative = inhibition, usual class: inhibitors. AlphaScreen HP1-beta / biotin-H3K9me3 peptide binding. actives 0.56% (n = 390,000). P83916; further: potency means the concentration at half of the fitted maximal effect; nearly all actives have a fitted effect of over 70% in size
Target sequence (P83916 whole entry, looked up): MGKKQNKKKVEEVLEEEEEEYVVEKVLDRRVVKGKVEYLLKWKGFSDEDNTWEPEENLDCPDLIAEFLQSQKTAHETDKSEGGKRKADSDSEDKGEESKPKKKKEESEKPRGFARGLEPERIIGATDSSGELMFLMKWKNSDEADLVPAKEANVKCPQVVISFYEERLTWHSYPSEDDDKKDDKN
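Compound inhibition of the preformed complex between 50 nM HP1-beta and 50 nM biotinylated H3K9me3 peptide was read by AlphaScreen. Buffer was PBS pH 7.4 with 0.01% Tween-20. Incubations ran 30 min at room temperature, with 10 ug/mL donor/acceptor beads.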
JMJD2A Tudor = blocks the human JMJD2A Tudor domain; actives 4.4% (n = 390,000); O75164; Potency, µM (series often up to 114 µM), inactives show top-dose activity change, negative = inhibition, usual class: inhibitors; AID 504339; AlphaScreen JMJD2A-Tudor / H3K4me3 peptide binding; further: potency means the concentration at half of the fitted maximal effect; on the % scale 0 is the no-effect control and ±100 the full control effect; nearly all actives have a fitted effect of over 50% in size
PI5P4K alpha inh = inhibitors of human PI5P4K alpha. AID 652105. PI5P4Kalpha enzyme, ADP-Glo luminescence, 60 min; hits give low values. actives 1.2% (n = 330,000). P48426. max response, %; active means max response of -50% or lower; inconclusive means between -30% and -50%; inactive means -30% or higher; further: value at the top dose of about 77 µM; on the % scale 0 is the no-effect control and ±100 the full control effect
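Enzyme plus substrate dispensed, test compounds pinned in, then ATP (5 microM final) added. After 60 min at RT, ADP-Glo reagent 1 for 45 min and reagent 2 for 30 min preceded luminescence imaging.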
Starred values were filed as active, the others as inactive; ? = inconclusive; nt = no result shown; [ ] = remark or other dose. Unless noted, the call rests on the fitted dose curve; in most records, active means well fitted curve in the direction sought with a large enough effect; inconclusive means small, poorly fitted or top-dose-only effect, or another doubt; inactive means no such curve, though single readings can be large; an effect the other way counts as inactive or inconclusive.

SMILES	BAZ2B block	PLK1 PBD block	G9a block	HP1b binding inh	JMJD2A Tudor	PI5P4K alpha inh
Cc1cccc(N2C(=O)c3cccc4c(N5CCCCC5)c([N+](=O)[O-])cc(c34)C2=O)c1C	?	1%	-11%[59 µM]	?	?	-1
CC(=O)N1CCN(C(=O)CCc2cc(C(C)(C)C)c(O)c(C(C)(C)C)c2)CC1	-13%	-12%	nt	4%	-15%	1
COCCn1c(C)cc(C(=O)COC(=O)c2ccc([N+](=O)[O-])o2)c1C	45µM*	-3%	79µM*	4%	?	-2
CCc1ccccc1OCCOc1ccc(C)cc1OC	73%	3µM*	47%[59 µM]	93%	-27%[11.4 µM]	-26
Cc1ccc(NS(=O)(=O)c2c(C)ccc3nsnc23)c([N+](=O)[O-])c1	-33%	-11%	nt	8%	-24%	-4
COc1ccc(C2(c3ccc(OC)cc3)NC(=O)N(CC(=O)Nc3ccc(N4CCOCC4)cc3)C2=O)cc1	?	-3%	40µM*	?	?	4
O=C(COC(=O)c1ccc(Cl)nc1)Nc1ccc(N2CCOCC2)cc1	22%	-10%	56µM*	-12%	-13%	-5
COC(=O)c1c(C)oc2ccc(N(C(=O)c3ccncc3)S(=O)(=O)c3c(C)cc(C)cc3C)cc12	1%	nt	-24%[59 µM]	13%	-18%	nt
COc1ccccc1NC(=O)C1CCN(S(=O)(=O)c2cn(C)cn2)CC1	-17%	nt	-40%[59 µM]	-20%	-17%	nt
COc1ccnc(CSC(N)=Nc2ccccc2OC)c1	?	-27%	8.9µM*	7%	45µM*	?
CCNc1nc(NCC)nc(N(C)N)n1	25µM*	-7%	27%	50%	28µM*	4
CCCn1nc(NC(=O)C2CCCO2)c2cc3cccc(C)c3nc21 (stereo not drawn)	99%	-12%	148%[59 µM]	237%	173%	15
O=C(NCc1ccccc1)C1C(=O)Nc2ccccc2C(=O)N1c1ccc2c(c1)OCCO2 (stereo not drawn)	nt	-7%	nt	nt	nt	-3
N#CC(C#N)=C1C=CC=CN1/C(=C\c1ccccc1)C(=O)c1cccs1	-9%	2.1µM*	1.1µM*	-12%	?	-13
COc1c(C)cc(S(=O)(=O)Nc2cccc(-c3ccc(N4CCOCC4)nn3)c2)c(C)c1C	-19%	nt	9%[59 µM]	16%[57 µM]	-22%	nt
CCCC(=O)NC(=S)Nc1sc2c(c1C(N)=O)CCC2	-7%	?	7.9µM*	13%	-19%	?
Cc1cc(C)c2nc(N(Cc3cccnc3)C(=O)c3cccs3)sc2c1	-4%	nt	11%[59 µM]	4%	-16%	nt
CC(=O)c1cc(F)c(N2CCN(C(=O)Cc3ccccc3)CC2)cc1C	56µM*	-2%	?	36%	-5%	-6
Cc1cccc(OCC(=O)NCCNC(=O)c2ccco2)c1	2%	2%	13%	9%	5%	5
Cc1cccc(NC(=O)c2cnn(-c3ccc(F)cc3)c2C2CCNCC2)c1C	4%	-4%	35µM*	10%	-20%	-11
Cc1ccc(C(=O)OCC(=O)NCc2ccco2)cc1	?	-6%	?	27%	-12%	-16
CN1CCN(C(=S)c2ccc(N(C)C)cc2)CC1	1%	10µM*	?	?	-18%	nt
CC1CCN(C(=O)Cn2cc(SCC(=O)NCc3ccccc3Cl)c3ccccc32)CC1	-29%	nt	-9%[59 µM]	11%	-16%	nt
Cc1cccc(N=c2c([N+](=O)[O-])nn(-c3ccc(Cl)cc3)n2O)c1	10µM*	3%	28µM*	3%	-9%	0
O=S(=O)(c1ccc(Cl)cc1)N1CCN(S(=O)(=O)c2ccc3c(c2)OCCO3)CC1	nt	nt	nt	nt	-12%	nt
O=[N+]([O-])c1cccc(-c2cn3ccccc3n2)c1	-11%	3%	0%	32%	0%	-2

Source: PubChem BioAssay
